The values below come from PubChem BioAssay (NCATS).

Experiment [1] is described as follows: qHTS profiling of the MIPE4 collection as inhibitors of Plasmodium falciparum (3D7) proliferation (AID 743344).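 Further: scaled between DMSO vehicle wells and 0.29 µM artemisinin as full inhibition.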 As to conditions: P. falciparum 3D7 in erythrocytes, SYBR Green DNA fluorescence, 72 h; at 28.5 µM unless noted. The method in brief: (§1)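 Erythrocytes infected with P. falciparum (0.3% parasitemia, 2.5% hematocrit) incubated with compounds 72 h at 37 C, 5% CO2. Lysis with saponin/Triton buffer containing SYBR Green I, overnight at room temperature in the dark; DNA fluorescence (485/535 nm) normalised to 0.29 uM artemisinin and DMSO.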

A short description of experiment [2]: qHTS profiling of the MIPE4 collection as inhibitors of Plasmodium falciparum (DD2) proliferation (AID 743345). The conditions noted are these: P. falciparum Dd2 in erythrocytes, SYBR Green DNA, 72 h; at 28.5 µM unless noted. The method in brief:
as §1
Background: In qHTS, concentration-response curves come from the screen itself.

Experiment [3] can be described thus: qHTS profiling of the MIPE4 collection as inhibitors of Plasmodium falciparum (DD2) proliferation (Rep 2) (AID 743346). The conditions noted are these: P. falciparum Dd2 in erythrocytes, SYBR Green DNA, 72 h; at 28.5 µM unless noted. In a few lines: as §1
Experiment [4] in a line: qHTS profiling of the MIPE4 collection as inhibitors of Plasmodium falciparum (HB3) proliferation (AID 743347).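 Further: plate controls were DMSO vehicle wells for no effect and artemisinin wells for full effect.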 The conditions noted are these: P. falciparum HB3 in erythrocytes, SYBR Green DNA, 72 h; at 28.5 µM unless noted. The method in brief:
as §1

Experiment [5] can be described thus: High-throughput drug toxicity screening in the BPDCN cell line Gen2.2 (AID 1224824).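 Further: cells exposed to compounds for 48 h before reading.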 The conditions noted are these: Gen2.2 BPDCN cells; at 45.8 µM (top of the series) unless noted. In a few lines:
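Gen2.2 cells (500/well) in phenol red-free RPMI with 10% FBS were exposed to compounds for 48 h at 37 °C, 5% CO2. Viability was read by CellTiter-Glo luminescence and normalized to DMSO (100%) and 9.2 uM bortezomib (0%).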

Experiment [6] in a line: High-throughput drug toxicity screening in the BPDCN cell line Cal-1 (AID 1224825). As to conditions: Cal-1 BPDCN cell viability, qHTS; at 45.8 µM (top of the series) unless noted. The method in brief:
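Exponentially growing Cal-1 cells, 500 per well in phenol red-free RPMI with 10% FBS, were exposed to compounds for 48 h at 37 °C, 5% CO2. Viability was read by CellTiter-Glo luminescence and normalised to DMSO (100%) and 9.2 uM bortezomib (0%).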

A short description of experiment [7]: qHTS assay for measurement of the activity of small molecule inhibitors on Zika virus induced Caspase-3 activity in human astrocytoma cells (AID 1224859; active means well fitted inhibition curve with a large enough effect;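 further: plate controls were ZIKV-infected untreated cells for no effect and uninfected cells for full effect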). In a few lines: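 Caspase activation in ZIKV-infected SNB-19 cells (2 FFU/cell, 6 h) measured by Caspase-Glo 3/7 luminescence after 30 min RT; compound pre-incubated 1 h; normalised to uninfected and infected controls.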

Experiment [8] can be described thus: qHTS Screen of the MIPE 4.0 Collection Against Ewings Sarcoma (EW8) (AID 1259255; active means well fitted inhibition curve with a large enough effect; further: nearly all actives have a fitted effect of over 35% in size; further: potency means the concentration at half of the fitted maximal effect;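 on viability: 100% = DMSO-treated cells and 0% = medium-only wells without cells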). In a few lines:
(§2)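 Here, cells in 5% FBS RPMI were exposed for two days (48 h) to compound dilutions added four hours after plating. ATP-based CellTiter-Glo luminescence measured viability, normalized to vehicle and no-cell blanks.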

Experiment [9] is described as follows: qHTS Screen of the MIPE 4.0 Collection Against Ewings Sarcoma (RDES) (AID 1259252; active means well fitted inhibition curve with a large enough effect; further: nearly all actives have a fitted effect of over 35% in size; further: potency means the concentration at half of the fitted maximal effect). In a few lines:
as §2

The nature of experiment [10]: qHTS Screen of the MIPE 4.0 Collection Against Ewings Sarcoma (TC71) (AID 1259253; active means well fitted inhibition curve with a large enough effect; further: nearly all actives have a fitted effect of over 40% in size; further: potency means the concentration at half of the fitted maximal effect). The method in brief:
as §2

Experiment [11] in a line: qHTS Screen of the MIPE 4.0 Collection Against Ewings Sarcoma (TC32) (AID 1259256; active means well fitted inhibition curve with a large enough effect; further: nearly all actives have a fitted effect of over 45% in size; further: potency means the concentration at half of the fitted maximal effect). The method in brief:
as §2

The nature of experiment [12]: qHTS assay for measurement of the activity of small molecule inhibitors on Zika virus induced Caspase-3 activity in human iPSC derived neural progenitor cells (hNPCs) (AID 1224857; active means well fitted inhibition curve with a large enough effect; further: % of control where 0% means no effect; nearly all actives have a fitted effect of over 65% in size). In a few lines:
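Zika virus (2 FFU/cell) infection of human iPSC-derived NPCs, 6 h, following 1 h compound preincubation. Read-out: Caspase-Glo 3/7 luminescence.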

Results filed as inconclusive are left out. Activity calls are given as the source filed them. Unless noted, how the calls were made is not given here.

In the case of `NS(=O)(=O)c1ccc(NC2=CC(=O)c3ccccc3C2=O)cc1`, the parasite growth, % of DMSO control in [1] is 6.05%. In experiment [2], the parasite growth remaining, % of DMSO control (lower = more inhibition) came out at 9.74%. Further, the parasite growth, % of control (lower = inhibition) in [3] was determined as 8.91%. The growth, % of control in experiment [4] was found to be 3.54%. Also, in experiment [5], the cell viability, % of control (lower = more cytotoxic) worked out at 162%. Besides, the viability (% of control) in [6] was 88.5%. In experiment [7], the Potency result was “inactive”. Besides, in [8], the Potency is 1.87 µM (active).
For `O=C(CCc1ccc(O)cc1)c1c(O)cc(O)cc1O[C@@H]1O[C@H](CO)[C@H](O)[C@H](O)[C@H]1O`, the parasite growth, % of DMSO control in experiment [1] came out at 272%. Moreover, the parasite growth remaining, % of DMSO control (lower = more inhibition) in [2] worked out at 79.6%. Besides, the parasite growth, % of control (lower = inhibition) in experiment [3] came to 57.9%. This compound came in with a growth, % of control in experiment [4] of 54%. Besides, the cell viability, % of control (lower = more cytotoxic) in [5] is 238%. Besides, the viability (% of control) in experiment [6] worked out at 107%. Also, the Potency result in experiment [7], in [9], in experiment [10], in experiment [8] and in experiment [11] was “inactive” each time.
Regarding `CC[C@@]1(O)C[C@H](O[C@H]2C[C@H](N(C)C)[C@H](O[C@H]3C[C@H](O)[C@H](O[C@H]4CCC(=O)[C@H](C)O4)[C@H](C)O3)[C@H](C)O2)c2c(cc3c(c2O)C(=O)c2c(O)cccc2C3=O)[C@@H]1C(=O)OC`, the parasite growth, % of DMSO control in [1] came out at 3.31%. Besides, in experiment [2], the parasite growth remaining, % of DMSO control (lower = more inhibition) came to 4.79%. Further, in experiment [5], the cell viability, % of control (lower = more cytotoxic) came out at 5.55%. Also, the viability (% of control) in experiment [6] worked out at 3.95%. Further, the Potency entry in experiment [7] and in [11] was “inactive” throughout. The values for the Potency in experiment [9], in [10] and in [8] were 0.59 µM (active), 0.187 µM (active) and 0.296 µM (active), respectively.
`Cc1ccc([C@@H]2O[C@H](CO)[C@@H](O)[C@H](O)[C@@H]2O)cc1Cc1ccc(-c2ccc(F)cc2)s1` came in with a parasite growth, % of DMSO control in experiment [1] of 134%. Also, in experiment [2], the parasite growth remaining, % of DMSO control (lower = more inhibition) stood at 118%. For the same compound, the parasite growth, % of control (lower = inhibition) in experiment [3] came to 75.3%. For the same compound, in experiment [4], the growth, % of control was found to be 310%. Further, in experiment [5], the cell viability, % of control (lower = more cytotoxic) came to 126%. The viability (% of control) in [6] is 48.1%. Further, in experiment [12], the Potency entry is “inactive”.
Compound `CC(C)C[C@H](CC(=O)O)C(=O)N[C@@H](Cc1c[nH]c2ccccc12)C(=O)N[C@@H](C)c1ccccc1` had a parasite growth, % of DMSO control in experiment [1] of 79.9%. In [2], the parasite growth remaining, % of DMSO control (lower = more inhibition) worked out at 77.8%. The same compound yielded a parasite growth, % of control (lower = inhibition) in experiment [3] of 57.5%. In addition, the cell viability, % of control (lower = more cytotoxic) in [5] amounted to 161%. For the same compound, the viability (% of control) in experiment [6] came out at 6.64%. Besides, the Potency entry in experiment [12] is “inactive”.
For `CCOC1OC(=O)C[C@H]1NC(=O)[C@@H]1CCCN1C(=O)[C@@H](NC(=O)c1ccc(N)c(Cl)c1)C(C)(C)C` (stereo partly drawn), the cell viability, % of control (lower = more cytotoxic) in [5] amounted to 49.8%. The viability (% of control) in experiment [6] came out at 16.7%. Moreover, the Potency result in [7], in experiment [9], in experiment [10], in experiment [8] and in experiment [11] was “inactive” throughout.
For `Cc1ccc(C(=O)Nc2cccc(C(F)(F)F)c2)cc1Nc1nc(-c2cccnc2)nc2c1cnn2C`, the parasite growth, % of DMSO control in [1] amounted to 7.71%. Moreover, the parasite growth remaining, % of DMSO control (lower = more inhibition) in [2] came to 12%. This compound also displayed a growth, % of control in experiment [4] of 10.4%. In addition, the cell viability, % of control (lower = more cytotoxic) in experiment [5] was 6.02%. Further, the viability (% of control) in experiment [6] worked out at 3.12%. Besides, in [7], the Potency entry was “inactive”. In addition, the Potency was 14.8 µM (active) in [9], 18.7 µM (active) in [10], 13.2 µM (active) in experiment [8] and 13.2 µM (active) in [11].
In [1], `NS(=O)(=O)c1cccc2c1C(=O)c1cccc(O)c1C2=O` registered a parasite growth, % of DMSO control of 4.48%. In addition, the parasite growth remaining, % of DMSO control (lower = more inhibition) in experiment [2] is 6.12%. In experiment [3], this compound showed a parasite growth, % of control (lower = inhibition) of 4.4%. Also, in experiment [5], the cell viability, % of control (lower = more cytotoxic) stood at 5.1%. The viability (% of control) in experiment [6] stood at 3.92%. The Potency result in [7] is “inactive”. Also, the Potency in [9] is 18.7 µM (active); in experiment [10], 18.7 µM (active); in [8], 11.8 µM (active); in experiment [11], 1.87 µM (active).
Regarding `CCCCCCCCCCCC1=C(O)C(=O)C=C(O)C1=O`, the parasite growth, % of DMSO control in [1] is 54.7%. For the same compound, in [2], the parasite growth remaining, % of DMSO control (lower = more inhibition) was found to be 63.9%. Besides, in experiment [3], the parasite growth, % of control (lower = inhibition) worked out at 16.4%. Also, the growth, % of control in experiment [4] amounted to 27.2%. For the same compound, the cell viability, % of control (lower = more cytotoxic) in experiment [5] stood at 52.7%. In experiment [6], the viability (% of control) is 15.1%. The Potency result in experiment [7] and in [8] was “inactive” each time. In addition, in experiment [11], the Potency is 23.5 µM (active).
In experiment [1], `CC(=Cc1ccccc1)C=C1SC(=S)N(CC(=O)O)C1=O` gave a parasite growth, % of DMSO control of 92.1%. Besides, the parasite growth remaining, % of DMSO control (lower = more inhibition) in experiment [2] stood at 102%. The parasite growth, % of control (lower = inhibition) in experiment [3] worked out at 81.2%. In addition, the growth, % of control in experiment [4] was determined as 98.1%. Also, the cell viability, % of control (lower = more cytotoxic) in experiment [5] was determined as 124%. The viability (% of control) in experiment [6] came out at 125%. Further, the Potency result in [7], in [9], in experiment [10], in [8] and in experiment [11] was “inactive” throughout.
